Experimental data reported in article PMC5540273 (PLoS ONE, 2017).

Experiments:
Details in all cases: concentration: 1 μM, replicates: in singlicate; n = 1
[1] = system: T1, MLK1
T1 construct: gene MAP3K9

[2] = system: MLK2
[3] = system: MLK3
[4] = system: MRCKA
[5] = system: T2, MRCKB
T2 construct: gene CDC42BPB

[6] = system: MST1R
[7] = system: T3, MST1
T3 construct: gene STK4

[8] = system: T4, MST2
T4 construct: gene STK3

[9] = system: T5, MST3
T5 construct: gene STK24

[10] = system: MST4
[11] = system: MTOR
[12] = system: MUSK
[13] = system: MYLK2
[14] = system: MYLK4
[15] = system: MYLK
[16] = system: MYO3A
[17] = system: MYO3B
[18] = system: T6, NDR1
T6 construct: gene STK38

[19] = system: NDR2
[20] = system: NEK10
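Note: KINOMEscan kinase panel screen.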

## CCOc1nccc(-c2c(-c3ccc(F)cc3)ncn2C2CCNCC2)n1 [SB-249175]
[1]
  %Inh: 3%
[2]
  %Inh: 14%
[3]
  %Inh: 15%
[4]
  %Inh: 0%
[5]
  %Inh: 26%
[6]
  %Inh: 0%
[7]
  %Inh: 0%
[8]
  %Inh: 0%
[9]
  %Inh: 13%
[10]
  %Inh: 11%
[11]
  %Inh: 0%
[12]
  %Inh: 0%
[13]
  %Inh: 0%
[14]
  %Inh: 19%
[15]
  %Inh: 31%
[16]
  %Inh: 90%
[17]
  %Inh: 0%
[18]
  %Inh: 6%
[19]
  %Inh: 12%
[20]
  %Inh: 27%

## Fc1cc(Cl)ccc1Nc1ccnc2cc(-c3ccc(CN4CCOCC4)o3)ccc12 [GW560109]
[1]
  %Inh: 2%
[2]
  %Inh: 0%
[3]
  %Inh: 0%
[4]
  %Inh: 13%
[5]
  %Inh: 0%
[6]
  %Inh: 0%
[7]
  %Inh: 0%
[8]
  %Inh: 0%
[9]
  %Inh: 0%
[10]
  %Inh: 0%
[11]
  %Inh: 1%
[12]
  %Inh: 0%
[13]
  %Inh: 8%
[14]
  %Inh: 1%
[15]
  %Inh: 47%
[16]
  %Inh: 0%
[17]
  %Inh: 1%
[18]
  %Inh: 0%
[19]
  %Inh: 0%
[20]
  %Inh: 0%

## O=C(Nc1n[nH]c2nc(-c3cccc(O)c3)ccc12)C1CC1 [SB-711805]
[1]
  %Inh: 0%
[2]
  %Inh: 13%
[3]
  %Inh: 3%
[4]
  %Inh: 0%
[5]
  %Inh: 0%
[6]
  %Inh: 0%
[7]
  %Inh: 0%
[8]
  %Inh: 0%
[9]
  %Inh: 0%
[10]
  %Inh: 0%
[11]
  %Inh: 0%
[12]
  %Inh: 0%
[13]
  %Inh: 97.2%
[14]
  %Inh: 13%
[15]
  %Inh: 98.4%
[16]
  %Inh: 18%
[17]
  %Inh: 0%
[18]
  %Inh: 0%
[19]
  %Inh: 0%
[20]
  %Inh: 0%

## CC(C)c1nc(-c2cccc(NS(=O)(=O)c3c(F)cccc3F)c2)c(-c2ccnc(Nc3ccc(N4CCOCC4)nc3)n2)s1.Cl [GSK1723980]
[1]
  %Inh: 89%
[2]
  %Inh: 34%
[3]
  %Inh: 73%
[4]
  %Inh: 18%
[5]
  %Inh: 0%
[6]
  %Inh: 17%
[7]
  %Inh: 0%
[8]
  %Inh: 0%
[9]
  %Inh: 13%
[10]
  %Inh: 16%
[11]
  %Inh: 7%
[12]
  %Inh: 0%
[13]
  %Inh: 0%
[14]
  %Inh: 0%
[15]
  %Inh: 6%
[16]
  %Inh: 25%
[17]
  %Inh: 47%
[18]
  %Inh: 32%
[19]
  %Inh: 0%
[20]
  %Inh: 9%

## COc1cccc(C2=C(Nc3cccc(O)c3)C(=O)NC2=O)c1 [SB-390771]
[1]
  %Inh: 21%
[2]
  %Inh: 0%
[3]
  %Inh: 4%
[4]
  %Inh: 18%
[5]
  %Inh: 0%
[6]
  %Inh: 0%
[7]
  %Inh: 13%
[8]
  %Inh: 12%
[9]
  %Inh: 0%
[10]
  %Inh: 7%
[11]
  %Inh: 38%
[12]
  %Inh: 0%
[13]
  %Inh: 0%
[14]
  %Inh: 6%
[15]
  %Inh: 27%
[16]
  %Inh: 17%
[17]
  %Inh: 0%
[18]
  %Inh: 18%
[19]
  %Inh: 0%
[20]
  %Inh: 67%

## Nc1cccc(-c2ccc3c(N)n[nH]c3c2)c1 [GSK2193613]
[1]
  %Inh: 10%
[2]
  %Inh: 100%
[3]
  %Inh: 19%
[4]
  %Inh: 0%
[5]
  %Inh: 0%
[6]
  %Inh: 26%
[7]
  %Inh: 6%
[8]
  %Inh: 17%
[9]
  %Inh: 21%
[10]
  %Inh: 0%
[11]
  %Inh: 13%
[12]
  %Inh: 20%
[13]
  %Inh: 92.3%
[14]
  %Inh: 96.9%
[15]
  %Inh: 40%
[16]
  %Inh: 45%
[17]
  %Inh: 0%
[18]
  %Inh: 27%
[19]
  %Inh: 13%
[20]
  %Inh: 10%

## Nc1ncc(-c2cn[nH]c2)c2scc(-c3ccc4c(c3)CCN4C(=O)Cc3ccccc3)c12 [GSK2593067]
[1]
  %Inh: 16%
[2]
  %Inh: 0%
[3]
  %Inh: 32%
[4]
  %Inh: 0%
[5]
  %Inh: 0%
[6]
  %Inh: 27%
[7]
  %Inh: 99.4%
[8]
  %Inh: 14%
[9]
  %Inh: 0%
[10]
  %Inh: 20%
[11]
  %Inh: 4%
[12]
  %Inh: 64%
[13]
  %Inh: 69%
[14]
  %Inh: 17%
[15]
  %Inh: 4%
[16]
  %Inh: 6%
[17]
  %Inh: 0%
[18]
  %Inh: 0%
[19]
  %Inh: 0%
[20]
  %Inh: 22%

## N#CC1(c2cccc(C(=O)Nc3cccc(Oc4ccc5nc(NC(=O)C6CC6)sc5n4)c3)c2)CC1
[1]
  %Inh: 1%
[2]
  %Inh: 22%
[3]
  %Inh: 17%
[4]
  %Inh: 0%
[5]
  %Inh: 0%
[6]
  %Inh: 0%
[7]
  %Inh: 4%
[8]
  %Inh: 8%
[9]
  %Inh: 0%
[10]
  %Inh: 4%
[11]
  %Inh: 3%
[12]
  %Inh: 0%
[13]
  %Inh: 0%
[14]
  %Inh: 0%
[15]
  %Inh: 23%
[16]
  %Inh: 0%
[17]
  %Inh: 0%
[18]
  %Inh: 18%
[19]
  %Inh: 0%
[20]
  %Inh: 0%

## CC(C)(C)c1ccc(C(=O)Nc2cn3cc(-n4ccnc4)ccc3n2)cc1
[1]
  %Inh: 18%
[2]
  %Inh: 0%
[3]
  %Inh: 0%
[4]
  %Inh: 28%
[5]
  %Inh: 0%
[6]
  %Inh: 28%
[7]
  %Inh: 7%
[8]
  %Inh: 3%
[9]
  %Inh: 0%
[10]
  %Inh: 0%
[11]
  %Inh: 10%
[12]
  %Inh: 1%
[13]
  %Inh: 18%
[14]
  %Inh: 2%
[15]
  %Inh: 0%
[16]
  %Inh: 0%
[17]
  %Inh: 0%
[18]
  %Inh: 8%
[19]
  %Inh: 7%
[20]
  %Inh: 0%

## Cn1cc(-c2cnc(N)c3c(-c4ccc5c(c4)CCN5C(=O)Cc4ccccc4)csc23)cn1 [GSK2593074]
[1]
  %Inh: 14%
[2]
  %Inh: 25%
[3]
  %Inh: 14%
[4]
  %Inh: 10%
[5]
  %Inh: 10%
[6]
  %Inh: 12%
[7]
  %Inh: 97.8%
[8]
  %Inh: 100%
[9]
  %Inh: 7%
[10]
  %Inh: 33%
[11]
  %Inh: 0%
[12]
  %Inh: 24%
[13]
  %Inh: 55%
[14]
  %Inh: 0%
[15]
  %Inh: 4%
[16]
  %Inh: 0%
[17]
  %Inh: 45%
[18]
  %Inh: 10%
[19]
  %Inh: 2%
[20]
  %Inh: 22%
